# Assay results reported in PubChem BioAssay (Tox21).
# Results filed as inconclusive are left out. Active and inactive are the calls of the source. The call rests on the fitted dose curve; in most records, active means well fitted cell-killing curve with a large enough effect in the repeat runs; inconclusive means weak or mixed curves, or effect the other way; inactive means no such curve, though single readings can be large or run the other way.
# Test: qHTS assay to identify small molecule antagonists of the peroxisome proliferator-activated receptor gamma (PPARg) signaling pathway - cell viability counter screen (AID 743194); further: nearly all actives have a fitted effect of over 55% in size
# Conditions: PPARg-bla HEK293H viability, CellTiter-Glo luminescence, 17 h; series mostly up to 62.6 µM; activity change, negative = cytotoxicity: at the top concentration
# Text: U.S. Tox21 Program National Center for Advancing Translational Sciences [NCATS] NIH Chemical Genomics Center [NCGC] U.S. Environmental Protection Agency [EPA] National Institutes of Environmental Health Sciences [NIEHS] National Toxicology Program [NTP] U.S. Food and Drug Administration [FDA] Tox21 Assay Overview: The peroxisome proliferator-activated receptors (PPARs) are lipid-activated transcription factors of the nuclear receptor superfamily with three distinct subtypes namely PPAR alpha, PPAR delta (also called PPAR beta) and PPAR gamma (PPARg). All these subtypes heterodimerize with Retinoid X receptor (RXR) and these heterodimers regulate transcription of various genes. PPAR-gamma receptor (glitazone receptor) is involved in the regulation of glucose and lipid metabolism. To identify the compounds that activate PPAR-gamma signaling, GeneBLAzer PPAR gamma UAS-bla HEK293H cell line (Invitrogen, Carlsbad, CA, USA) containing a beta-lactamase reporter gene under the control of an Upstream Activator Sequence (UAS) was used to screen the Tox21 compound library. The cytotoxicity of the Tox21 compound library against the PPARg-bla cell line was tested in parallel by measuring the cell viability using CellTiter-Glo assay in the same wells.
# Tox21 Assay Protocol Summary: PPARg-bla cells were dispensed at 3000 cells/5uL/well in 1536-well black wall/clear bottom plates using a Multidrop Combi (Thermo Fisher Scientific, Waltham, MA) dispenser. After the assay plates were incubated at 37 C and 5% CO2 for 5 h, 23 nL of compounds dissolved in DMSO, positive controls or DMSO only was transferred to the assay plate by a Pintool station (Kalypsys, San Diego, CA), followed by addition of 1ul Rosiglitazone (50 nM, final concentration in the wells). The assay plates were incubated at 37 C for 17 h, and then 1 uL of LiveBLAzerTM B/G FRET substrate was added using a Bioraptr Flying Reagent Dispenser (FRD) workstation (Beckman Coulter, Indianapolis, IN, USA). The assay plates were incubated at room temperature for 1 h and fluorescence intensity was measured by an Envision plate reader (PerkinElmer, Shelton, CT). For cell viability readout that measures cytotoxicity, 4 ul/well of CellTiter-Glo reagent was added into the assay plates using a Flying Reagent Dispenser. After 30 min incubation at room temperature, the luminescence intensity in the plates was measured using a ViewLux plate reader (PerkinElmer).
# On the % scale 0 is the no-effect control and ±100 the full control effect.
SMILES,outcome,"activity change, negative = cytotoxicity"
C=CC#N,inactive,–
[N-]=[N+]=CC(=O)OC[C@H](N)C(=O)O,inactive,–
Nc1cc(Cl)cc(Cl)c1,–,-10.6% (inactive)
COc1cc(-c2ccc(N)c(OC)c2)ccc1N,inactive,–
Nc1ccc([As](=O)(O)O)cc1,inactive,–
CNC(=O)Oc1cccc2ccccc12,inactive,–
C=CC(=O)OCC(CC)CCCC (stereo not given),–,-5.91% (inactive)
CCOP(=S)(OCC)Oc1ccc([N+](=O)[O-])cc1,inactive,–
O=C(O)c1cc(Oc2ccc(C(F)(F)F)cc2Cl)ccc1[N+](=O)[O-],inactive,–
Clc1cnc(Oc2ccc(Oc3ncc(Cl)cc3Cl)cc2)c(Cl)c1,inactive,–
CC12CC1(C)C(=O)N(c1cc(Cl)cc(Cl)c1)C2=O (stereo not given),inactive,–
O=[N+]([O-])c1ccc(Cl)c(Cl)c1,–,-22.8% (inactive)
CCCOC(=O)c1ccccc1C(=O)OCCC,–,1.22% (inactive)
O=C/C=C/c1ccccc1,inactive,–
C/C=C/c1ccc2c(c1)OCO2,inactive,–
CC(C)CCCCCCOC(=O)c1ccccc1C(=O)OCCCCCCC(C)C,inactive,–
C=CC(=O)OCCCCCC(C)C,inactive,–
Cc1ccc(N)cc1,inactive,–
C[C@]12CC[C@H](O)CC1=CC[C@@H]1[C@@H]2CC[C@]2(C)C(=O)CC[C@@H]12,inactive,–
Nc1cccc(Cl)c1,inactive,–

SMILES,outcome,"activity change, negative = cytotoxicity"
CC(=O)/C=C/c1ccccc1,inactive,–
CN1C(=O)CCS(=O)(=O)C1c1ccc(Cl)cc1 (stereo not given),inactive,–
C=CCN=C=S,inactive,–
N#CN=C(N)N,inactive,–
CNC(=O)O/N=C/C(C)(C)S(C)(=O)=O,inactive,–
CC(=O)C1CCOC1=O (stereo not given),inactive,–
FC(F)(F)c1ccc(Cl)cc1,–,10.5% (inactive)
CN(C)C(=O)C(c1ccccc1)c1ccccc1,inactive,–
ClCCOCCCl,inactive,–
COS(=O)(=O)OC,inactive,–
Cl/C=C/Cl,inactive,–
CNC(=O)O/N=C(\SC)C(=O)N(C)C,inactive,–
CCNc1nc(Cl)nc(NC(C)C)n1,inactive,–
Cc1ccc(O)c(C)c1,inactive,–
Oc1ccc(Cl)cc1,inactive,–
COC(=O)Nc1cccc(OC(=O)Nc2cccc(C)c2)c1,inactive,–
CCSC(=O)N1CCCCCC1,–,21.2% (inactive)
CN(C)C(=O)Nc1cccc(C(F)(F)F)c1,inactive,–
Cc1cccc(N)c1,inactive,–
CSc1nnc(C(C)(C)C)c(=O)n1N,–,30% (inactive)
